Bioassay records as filed in PubChem BioAssay.
An excerpt weighted towards active compounds, which were near 11% of everything screened.
USP30 block: human USP30 deubiquitinase inhibition; inhibition, % at 25 µM; hit rate 5.3% among 47,000; purified USP30, Ub-rhodamine cleavage fluorescence
USP17 inh: inhibitors of human USP17 deubiquitinase. hit rate 6.5% among 47,000. A8MUK1. inhibition, % at 50 µM. AID 1645855. purified USP17, Ub-rhodamine cleavage fluorescence, 3 h
USP28 inh: blocks human USP28 ubiquitin-rhodamine cleavage; purified USP28, Ub-rhodamine cleavage fluorescence, 30 min; inhibition, % at 25 µM; Q96RU2; hit rate 3% among 47,000
Numbers without * were called inactive; i = inactive; · = no result shown. Cut-off read from the data, not from the text of the source: active = inhibition above about 30%; inactive = the rest.

SMILES	USP30 block	USP17 inh	USP28 inh
COc1ccc(CCNC(=O)CCCn2c(=O)c3ccccc3n(Cc3cccc([N+](=O)[O-])c3)c2=O)cc1OC	-1.1	-0.2	-1.1
CC(C)(C)c1ccc(/C=C/C(=O)Nc2ccc3c(c2)OCCO3)cc1	-8.2	-2.2	33.5*
O=C(CCC1CCCCC1)N1CCN(c2ncnc3c2nnn3Cc2ccccc2)CC1	31.8*	12.2	13.5
Nc1nnc(-c2cc(-c3ccco3)on2)o1	-32.5	-23.9	0.7
CCc1nn2c(CNC(=O)Cc3ccccc3Cl)c(C)nc2s1	-1.4	0.1	2.6
Cc1ccc(NC(=O)N2CCN3C(=O)N(Cc4ccccn4)C(=O)C3(C)CC2)cc1 (stereo not drawn)	22.3	14.6	15.4
O=C(Nc1ccccc1)N1CCCC2(CCCN2Cc2cccc(F)c2)C1 (stereo not drawn)	-121.1	-30.6	-25.9
CC(C)(C)c1cc(C(=O)N2C[C@@H]3OCC(=O)N(CCc4ccccc4)[C@H]3C2)n[nH]1	30.9*	0.6	-0.1
CSc1cccc(NC(=O)C2Cc3ccccc3CN2C(=O)c2ccco2)c1 (stereo not drawn)	-24.2	31.4*	0.3
COc1ccc2c(C)c(CCC(=O)N3CCN(c4ccccc4)CC3)c(=O)oc2c1	12.9	1.0	8.2
O=S(=O)(NNc1nc2ccccc2nc1C(F)(F)F)c1ccc(Br)cc1	36.4*	12.7	12.0
CC(OC(=O)c1ccc(N(C)C)cc1)C(=O)Nc1ccc(Cl)cn1 (stereo not drawn)	2.9	4.4	2.6
COc1ccccc1CNC(=O)c1ccc(N2CCCCC2)c(NS(=O)(=O)c2ccc(C)cc2)c1	5.9	-13.0	-1.4
O=C(Cc1cccnc1)N1CCCC2(CC(c3ccccc3)CO2)C1 (stereo not drawn)	8.0	-23.4	12.9
O=C(Nc1ccc(Cl)c(Cl)c1)c1cccc(N2CCCCS2(=O)=O)c1	-4.8	3.1	34.4*
Cc1ccc(-c2cn(CC(=O)N3CCN(c4ccccc4)CC3)c(=O)o2)cc1	-24.4	-5.0	-0.8
O=C(Nc1ccccc1C(F)(F)F)N1CCc2nc[nH]c2C1	12.7	13.3	7.1
COc1ccccc1NC(=O)COC(=O)Cc1c[nH]c2ccccc12	-70.0	-20.0	-16.4
O=C(Cc1c(Cl)cccc1Cl)N1CCn2c1nc1ccccc12	20.0	10.7	0.4
COCC(=O)N1C[C@H](Oc2ccccn2)[C@H]2C[C@@H]1Cc1c2[nH]c2ccccc12	-344.2	-73.8	-85.9
COc1cc([C@@H]2c3cc4c(cc3[C@H](O)[C@H]3COC(=O)[C@@H]23)OCO4)cc(OC)c1OC	70.5*	62.8*	34.8*
N#Cc1ccc(C(=O)Nc2ccc([C@H]3OCC(=O)N[C@@H]3CO)cc2)cc1	34.7*	32.7*	0.0
COc1cccc(C(=O)Nc2cccc(-c3nc4cnccc4o3)c2)c1	·	55.4*	·
COc1ccc(C(=O)Nc2cc(C)c(O)c(-c3nc4ncccc4o3)c2)cc1Cl	-47.9	18.8	0.2
O=c1c2sccc2n2c(=O)[nH]nc2n1CCc1ccccc1	0.1	23.9	-2.8
SMILES	USP30 block	USP17 inh	USP28 inh
O=C([C@H]1C[C@@H]2CN(S(=O)(=O)C3CC3)C[C@H]1O2)N1CCOCC1	17.3	-4.5	15.8
CN(C(=O)CSc1nnc2c(Cl)cc(Cl)cn12)c1ccccc1	-0.3	5.7	5.4
COc1ccccc1CC(=O)N1CCC(Cc2ccccc2)CC1	35.9*	11.5	7.8
CN1[C@H]2CCN(Cc3ccccn3)CC[C@@H]2Oc2ccccc2S1(=O)=O	-101.2	-34.5	-26.6
N#Cc1ccccc1OCC(=O)N1CCC(c2nc3ccccc3o2)CC1	16.4	32.1*	9.6
CCc1ccc(NC(=O)COC(=O)c2n[nH]c3ccccc23)cc1	27.6	71.2*	43.3*
Cc1cc2c3c([nH]c2cc1S(=O)(=O)Nc1c(C)cccc1C)CCCC3=O	-114.0	-36.8	-38.8
Cc1cc(C)n2nc(C(=O)NCc3ccc(Cl)cc3)nc2n1	17.6	1.5	-7.1
CCNc1cc(N2CCCC(CCC(=O)NCc3ccccc3)C2)ncn1 (stereo not drawn)	·	-46.9	·
N#Cc1c(Cl)cccc1Oc1ccc(S(=O)(=O)N2CCC(O)CC2)cc1	18.4	66.1*	16.7
COc1ccc(CCNC(=O)c2ccc3c(c2)N(Cc2ccc(F)cc2)C(=O)c2ccccc2S3=O)cc1OC (stereo not drawn)	-24.7	-7.6	-10.4
CC(C(=O)Nc1ccccc1F)C1CCN(C(=O)Nc2ccc(F)cc2)CC1 (stereo not drawn)	1.4	-19.1	-2.9
O=C(Nc1nnc2n1CCCS2)c1cc2ccccc2o1	14.1	-21.1	50.8*
CCn1nc(C)cc1C(=O)N1CCOC2(COCCN(CC3CC3)C2)C1 (stereo not drawn)	-3.3	-13.1	0.2
O=C(Cc1nc(-c2cccnc2)n[nH]1)Nc1ccc(F)cc1	19.9	15.0	15.2
